We go through ten compounds from PubChem BioAssay (NCATS).

Records with an inconclusive call do not appear. Where a call stands in place of a potency, no number is given. Values without a mark were called inactive. Calls of active or inactive are those of the source. The call rests on the fitted dose curve; in most records, active means well fitted cell-killing curve with a large enough effect; inconclusive means small, poorly fitted or top-dose-only effect, or effect the other way; inactive means flat fitted curve, though single readings scatter. *1 amine or outer side, *2 acyl side, *3 side chain or, on linkers, in order; H or OH if unused. Where a SMILES comes first, the peptide text is derived from it. [ ]: non-standard residue; d: D form. X4 = CC(C)=CCc1cc(C(O)C(N[*:1])C(=O)[*:2])ccc1O

The test system of this assay is HeLa. Kind of assay: Primary qHTS to identify gynecologic anti-cancer compounds using libraries of approved drugs and bioactive compounds (AID 1345084). Further: nearly all actives have a fitted effect of over 55% in size. Particulars: Gynecologic cancer cell panel viability, ATPlite luminescence, 48 h; series mostly up to 57.5 µM. The procedure, abridged:
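ATP-based viability (ATPlite), 1,000 cells/well, 16 h pre-incubation, 48 h compound at 37 C, 5% CO2, 15 min RT before read.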
In general terms: In qHTS, concentration-response curves come from the screen itself.
As to `CN(C)CC1CCOC1(c1ccccc1)c1ccccc1` (stereo not given), the Potency entry was “inactive”. Take `O=C(OC1C=C(CO)C2C(OC3OC(CO)C(O)C(O)C3O)OC=CC12)c1ccc(O)cc1` (stereo not given): the Potency entry was “inactive”. On to `CC1(C)CC[C@]2(C(=O)OC3OC(CO)C(O)C(O)C3O)CC[C@]3(C)C(=CCC4[C@@]5(C)CC[C@H](OC6OC(C(=O)O)C(O)C(OC7OC(CO)C(O)C(O)C7O)C6O)C(C)(C)C5CC[C@]43C)C2C1` (stereo not given in full), for which the activity change, negative = cytotoxicity is 2% [at 11.6 µM].

On to `CC(C)=CCc1cc(C(O)C2NC(=O)CNC(=O)C(Cc3c[nH]c4ccccc34)NC(=O)C3CCCN3C(=O)CNC(=O)C(C(C)C)NC(=O)CNC2=O)ccc1O` (stereo not given) (cyclo(G[X4]GVGPW); configuration not given here), for which the activity change, negative = cytotoxicity was 5.32% [at 11.6 µM].

`COc1ccc(CCO[C@@H]2CCCC[C@H]2N2CC[C@@H](O)C2)cc1OC`: the Potency entry is “inactive”.

Turning to `COC(=O)C1=CO[C@@H](O[C@@H]2O[C@H](CO)[C@@H](O)[C@H](O)[C@H]2O)[C@@H]2C(COC(C)=O)=C[C@H](O)[C@H]12`, the Potency result is “inactive”. As for `CC12CCC(OC3OC(CO)C(O)C(OC4OC(CO)C(O)C(O)C4O)C3O)CC1=CCC1C2CCC2(C)/C(=C3/COC(=O)C3)CCC12O` (stereo not given), the Potency result is “inactive”. Consider `C/C1=C\[C@H]2OC(=O)[C@@H](C)[C@@H]2CC/C(C(=O)O)=C/CC1`, for which the Potency entry was “inactive”. For `CC12CCC(OC3OC(CO)C(O)C(OC4OC(CO)C(O)C(O)C4O)C3O)CC1CCC1C2CCC2(C)/C(=C3/COC(=O)C3)CCC12O` (stereo not given), the Potency result was “inactive”. With `CC1(C)CCC[C@@]2(C)C1[C@H](OC(=O)/C=C/C=C/C(=O)O)C=C1COC(=O)[C@@]12O` (stereo not given in full), the Potency result is “inactive”.
